# Laboratory results reported in PubChem BioAssay AID1159580 (chemical genetic matrix, 2015).
# About 2,000 (36%) of roughly 5,500 compounds were called active. Another 18% or so got no clear call; they are omitted. Some of the results follow. A number with no mark means an inactive call. Cut-off read from the data, not from the text of the source: active = normalized growth mostly below about 0.91 (no sharp cut-off); inconclusive = no clear call, values can overlap the other calls; inactive = mostly above about 0.92.
# Assay: chemical genetic growth profiling, strain panel (AID 1159580);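 note: tested at 20 µM; growth read once vehicle control cultures reached saturation at 30 °C; 1 = growth at the plate median or of vehicle wells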
# Conditions: S. cerevisiae deletion strains, growth OD
smiles,measurement,setting,value
CC(C)c1ccc(-c2cc(=O)c3ccccc3o2)cc1,normalized growth,"locus YAR019C, strain CDC15, stronger effect = lower value",0.937
same,normalized growth,"locus YBL105C, strain PKC1, stronger effect = lower value",0.935
same,normalized growth,"locus YBR135W, strain CKS1, stronger effect = lower value",0.932
same,normalized growth,"locus YBR136W, strain MEC1, stronger effect = lower value",0.941
same,normalized growth,"locus YBR160W, strain CDC28, stronger effect = lower value",0.941
same,normalized growth,"locus YDL017W, strain CDC7, stronger effect = lower value",0.932
same,normalized growth,"locus YDL028C, strain MPS1, stronger effect = lower value",0.933
same,normalized growth,"locus YDL101C, strain DUN1, stronger effect = lower value",0.945
same,normalized growth,"locus YDL108W, strain KIN28, stronger effect = lower value",0.934
same,normalized growth,"locus YDL132W, strain cdc53, stronger effect = lower value",0.948
same,normalized growth,"locus YDL214C, strain PRR2, stronger effect = lower value",0.814
same,normalized growth,"locus YDR052C, strain DBF4, stronger effect = lower value",0.944
same,normalized growth,"locus YDR054C, strain cdc34, stronger effect = lower value",0.917
same,normalized growth,"locus YDR226W, strain ADK1, stronger effect = lower value",0.931
same,normalized growth,"locus YDR477W, strain SNF1, stronger effect = lower value",0.791
same,normalized growth,"locus YER123W, strain YCK3, stronger effect = lower value",0.721
same,normalized growth,"locus YER133W, strain GLC7, stronger effect = lower value",0.762
same,normalized growth,"locus YFL009W, strain cdc4, stronger effect = lower value",0.921
same,normalized growth,"locus YFL029C, strain CAK1, stronger effect = lower value",0.932
same,normalized growth,"locus YFR003C, strain YPI1, stronger effect = lower value",0.928
same,normalized growth,"locus YFR019W, strain FAB1, stronger effect = lower value",0.864
same,normalized growth,"locus YFR028C, strain CDC14, stronger effect = lower value",0.915
same,normalized growth,"locus YGR040W, strain KSS1, stronger effect = lower value",0.728
same,normalized growth,"locus YGR052W, strain FMP48, stronger effect = lower value",0.759
same,normalized growth,"locus YGR092W, strain DBF2, stronger effect = lower value",0.569
same,normalized growth,"locus YHR030C, strain SLT2, stronger effect = lower value",0.631 (active)
same,normalized growth,"locus YHR079C, strain IRE1, stronger effect = lower value",0.849
same,normalized growth,"locus YHR082C, strain KSP1, stronger effect = lower value",0.875
same,normalized growth,"locus YHR205W, strain SCH9, stronger effect = lower value",0.82
same,normalized growth,"locus YIL147C, strain SLN1, stronger effect = lower value",0.932
same,normalized growth,"locus YJL095W, strain BCK1, stronger effect = lower value",0.82
same,normalized growth,"locus YJL128C, strain PBS2, stronger effect = lower value",0.86
same,normalized growth,"locus YJL157C, strain FAR1, stronger effect = lower value",0.832
same,normalized growth,"locus YJR016C, strain ILV3, stronger effect = lower value",0.922
same,normalized growth,"locus YJR066W, strain TOR1 (second series), stronger effect = lower value",0.633
same,normalized growth,"locus YJR066W, strain TOR1, stronger effect = lower value",0.863
same,normalized growth,"locus YKL048C, strain ELM1, stronger effect = lower value",0.797 (active)
same,normalized growth,"locus YKL067W, strain YNK1, stronger effect = lower value",0.812
same,normalized growth,"locus YKL101W, strain HSL1, stronger effect = lower value",0.725
same,normalized growth,"locus YKL193C, strain SDS22, stronger effect = lower value",0.928
same,normalized growth,"locus YKL203C, strain TOR2, stronger effect = lower value",0.836
same,normalized growth,"locus YLR113W, strain HOG1, stronger effect = lower value",0.596 (active)
same,normalized growth,"locus YLR133W, strain CKI1, stronger effect = lower value",0.855
same,normalized growth,"locus YLR403W, strain SFP1, stronger effect = lower value",0.858
same,normalized growth,"locus YML070W, strain DAK1, stronger effect = lower value",0.698
same,normalized growth,"locus YMR001C, strain CDC5, stronger effect = lower value",0.921
same,normalized growth,"locus YMR205C, strain PFK2 (second series), stronger effect = lower value",0.846
same,normalized growth,"locus YMR277W, strain FCP1, stronger effect = lower value",0.917
same,normalized growth,"locus YNL006W, strain LST8, stronger effect = lower value",0.932
same,normalized growth,"locus YNL020C, strain ARK1, stronger effect = lower value",0.833
same,normalized growth,"locus YNL161W, strain CBK1, stronger effect = lower value",0.934
same,normalized growth,"locus YNL183C, strain NPR1, stronger effect = lower value",0.861
same,normalized growth,"locus YNL207W, strain RIO2, stronger effect = lower value",0.924
same,normalized growth,"locus YNL222W, strain SSU72, stronger effect = lower value",0.934
same,normalized growth,"locus YNL307C, strain MCK1 (second series), stronger effect = lower value",0.809
same,normalized growth,"locus YOL078W, strain AVO1, stronger effect = lower value",0.928
same,normalized growth,"locus YOL136C, strain PFK27, stronger effect = lower value",0.792
same,normalized growth,"locus YOR061W, strain CKA2, stronger effect = lower value",0.822
same,normalized growth,"locus YOR119C, strain RIO1, stronger effect = lower value",0.778
same,normalized growth,"locus YOR231W, strain MKK1, stronger effect = lower value",0.799
same,normalized growth,"locus YOR329C, strain SCD5, stronger effect = lower value",0.939
same,normalized growth,"locus YPL031C, strain PHO85, stronger effect = lower value",0.781
same,normalized growth,"locus YPL153C, strain RAD53, stronger effect = lower value",0.716
same,normalized growth,"locus YPL204W, strain HRR25, stronger effect = lower value",0.724
same,normalized growth,"locus YPL209C, strain IPL1, stronger effect = lower value",0.937
same,normalized growth,"locus YPL256C, strain CLN2, stronger effect = lower value",0.714 (active)
same,normalized growth,"locus YPR025C, strain CCL1, stronger effect = lower value",0.937
same,normalized growth,"locus YPR106W, strain ISR1, stronger effect = lower value",0.926
same,normalized growth,"locus YPR111W, strain DBF20, stronger effect = lower value",0.918
same,normalized growth,"strain NNK1, stronger effect = lower value",0.921
same,normalized growth,"strain TSCII, stronger effect = lower value",0.929
